# Laboratory results: the OligoGym collection
# Target: SEMA6D
# Experiment: pooled miR-30 sensor sort-seq; sequence = guide strand
# Conditions: shRNA
# Note: reference of the scale not given here.
row,Sequence,sensor-assay potency score (higher = more potent)
1,TATTCTAAGGTACTCAACCTGT,-0.752
2,TACTTTTTCAATGTCATCCATG,-0.449
3,TACTGTATAAACTTGATCCCTG,0.49

# Target: SENP1
# Experiment: as above
# Conditions: shRNA
row,Sequence,sensor-assay potency score (higher = more potent)
1,TTGATTGGTCTGTCTTTGGTAA,-0.497
2,TATCAGTTAATTTATGACCTTT,0.136
3,AACAGTAACAGGAATCTCCTTT,-0.105
4,TTTACTTCGCTCCATCAGCATA,-1.5
5,TTCACTGAGAACTTCATCCTGA,0.885
6,TAATAGGTAATATTCTTCTTTC,-0.79
7,TTATCTGAGTAATAGCTTGGAT,0.0199
8,TTGAACTGTCTCTTCTGCTGTA,0.936
9,TATTGCAAGAGTATTCTGCAGG,-0.448
10,TGTACTAACATGTCGCCTCTGA,0.2
11,TACTGGAACTAAGACATCGAGA,-0.808
12,TAGAGTTTGAATATCTTTGCGT,0.243

# Target: SERPINB7
# Experiment: as above
# Conditions: shRNA
row,Sequence,sensor-assay potency score (higher = more potent)
1,TTCTACAATATTACTTCCTGTG,-0.132
2,TAATATTACGTCTAGTGTCTTC,-0.265
3,TAAGATTTGTGCATCATCCTTG,1.22
4,TTCATAATTCTTCTCTATCTTG,-0.438
5,TTGATTGTCATCCATCTCTCTG,-0.525
6,TTCTCTATCTTGAACTGAGGAA,-0.416
7,ATTTCCTTGATTGTCATCCATC,-1.25
8,TAGAAGAGTTTCCATATCCTGA,0.0524
9,TACTTAGAGGTCATTCGCCTTG,-0.685
10,TTTTCTACAATATTACTTCCTG,0.325
11,TTCTTCTCTATCTTGAACTGAG,-0.146

# Target: SERPINE2
# Experiment: as above
# Conditions: shRNA
row,Sequence,sensor-assay potency score (higher = more potent)
1,TTGTCAATCATATCCCTGGTTT,-0.515
2,TTGATGAATCAAACATGTCAGT,-0.681
3,TATTTTTGCAAAATTTGCCTTT,-0.263
4,TACAGCTGTGAACTTGGGCAGG,-0.9
5,TATTTTAGTGAATACATGCATT,-0.736
6,AACAGAAACACTTGCATCGAGT,-0.757
7,TTCCTCAGTACAGTGTTCCAGC,-0.117
8,ATTCTTAACAAACACGGCGTTA,-0.703
9,TACAGTGTTCCAGCCATCCTGC,-0.935
10,TTAATATTTTACCAACTCCATT,-1.64
11,TTGTGCTACAGCTGTGAACTTG,-0.393
12,TTTAACAGAACTATGAAAGATG,-0.755
